This passage reports PBM binding z-score results from the supplement of paper PMC6555819.

The test system of the assay is VDR:RXRa (NR concentration 270 nM, RXRa partner concentration 90 nM). Put plainly: PBM binding z-score (relative to random genomic background probes); higher = stronger binding; sequences stand for … in GC…GCGATTGACAGCGTAGAATGAAGG
As for the experimental part:
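Protein-binding microarray (Agilent 4x180K custom design, double-stranded 60-nt probes: 5' GC cap, 34-nt variable region, 24-nt constant primer region; full probe sequence given). Purified or IVT nuclear receptor:RXRα heterodimers (3:1 NR:RXRα, mostly 270:90 nM) or homodimers were incubated for 1 h in PBS with 2% milk and no ligand, then detected with Alexa488 antibodies. Fluorescence from o1-orientation probes (~5 replicates averaged) was converted to z-scores against 500 random hg19 background probes. Variable regions are seed direct-repeat (DR0–DR5) sites, all their single-nucleotide variants and half-site ablations.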
Take TCATAGAGGTAAAAGGTGAAAGTCGGTGTGGTAA: the PBM binding z-score was determined as 1.48. CCTACTGGGCCAAAGGTCATTGGTTCCAATGCTC had a PBM binding z-score of 4.8. CCGACTGGGGCAGAAGGTTACCATAAGCCAGCCC came in with a PBM binding z-score of -0.302. To ATATGTAGGTTAATGGTCATTCAGGTTGGTTCGC belongs 1.32; to ACAGACAGGTGATCAAGGTAACTCAGGCTATCAT, 0.483; to AATACAGGGTCATCGTAGGGCAGAGTACGCACAG, 5.71. To CTCGAAAGGTCGTGCTCAGGTGAGTATACCAAAC belongs 3.39; to TCTGCTAGGTCAACGATGATCAGCTAATCTGCTA, 1.17; to TCTATTAGTTGAAGTGCAACCGACGAGTCCGTTT, 1.22.

CCAGACAGGTGAGAAGGTAACTGAGCCTCGATTA yielded a PBM binding z-score of -0.0476. To CAAACTTGGTCACCGGAAGGTCAAAGTCCGCATG belongs 3.88; to CCCATTAGTTGACCATAAGGGCAACCGAAGCTCG, 0.855.

Sequence CCTTACCGGTCACTCCAGGTTATAGCATCGGAGT came in with a PBM binding z-score of 1.46. CATACTAGGTCAAGGTCAAAGTCGGTTTGTGCCA displayed a PBM binding z-score of 5.31.

As to AATATAGGGTCATCGTAGGCCAGAGTACGCACAG, the PBM binding z-score came out at 5.22.

In the case of ATATGTAGGTTATCGGGTTATTCAGTTTGCGCAT, the PBM binding z-score stood at 3.47.

AGAATGAGGTTATTAAGATCAGGGATTTGCGGTC yielded a PBM binding z-score of 2.6. In the case of ATCTCTAGGTAAGGTTCAGTGAAAGATCGATAGA, the PBM binding z-score was 1.33.

AGAACGAGGGCACGCTGAGTTCATAGCAGAGTAG returned a PBM binding z-score of 6.39. To TCATATAGGTAAACAGGTTAAAGTCCGTAAGTTA belongs 1.88. To TCTCGGAGTACACGAAGGTCAGAGCTTTCCAGAG belongs 2.27; to GATACAGGGTCAGCCAGAGGCCAGAGTATGGAAA, 3.64; to GATACAGGGTCAGCTAGAGGCCAGAGTGTGGAAA, 3.39. To ATATGTAGGTTGTCGGGTCATTCAGTTTGCGCAT belongs 5.

Regarding TCTTGTAGATCAACAGGAGATTAAGAAAGATCGA, the PBM binding z-score was found to be 0.136.

Turning to CCTGCTAGGTCAAGGTCAGCTAATCTACAGTATG, the PBM binding z-score was found to be 3.4. The sequence CCTAGCAGGCCAGGGTCTCTCAAGCATTTCGCTT gave a PBM binding z-score of -0.712. In the case of CCTACTGGGCAATTCAGAGGTCATTGATCATATG, the PBM binding z-score amounted to 3.49. Take TCTGCTAGGTCAGTTGGTCCGCTAACGAGCTGCC: the PBM binding z-score amounted to 0.677. In turn, ACTAGCAGGCCAGGTTTGGGTCACTCAAACAAAG had a PBM binding z-score of 0.437.

ATATGTAGGTTACATCCGGGTCATTCAGGCTATG returned a PBM binding z-score of 4.26. Under GCTGCTAGGTCAACTGATGGTCAGCAAAAGCTCG stands 1.69; under ATAGACAGGTGAGTGAAGGTAACTCAGCTGGACG, 0.0461. Under GCGACTGGGGCATCAGCAGTTTACCATAACTTAA stands -0.0228. CGTCCAACGTCAGAGAGGTCAGTGAATGCCGAGT yielded a PBM binding z-score of 3.23.

GCTGCTAGGTCCACTGATGGTCAGCTAAAGCTCG: the PBM binding z-score is -0.609.

In turn, CAAACTAGGTCTAGGTCAAAGTCGGTTTGTGCCA came in with a PBM binding z-score of 1.84. To CCTACTGGGCCAAAGGTCATTCATTCCAATGCTC belongs 4.67; to TCGAGTAGGTTATCAATGGGGCATTCAGCTTTCT, 0.361; to TCTTGTAGATCTACAGGAGGTTAAGAAAGATCGA, 0.41.
